According to ChEMBL document CHEMBL1201862, “PubChem BioAssay data set” (2004):
The campaign covered roughly 410,000 compounds. About 7,200 (1.8%) were called active. Roughly 7% stayed inconclusive and do not appear here. This is one part of a sample in which actives are shown more often than they occur. No cut-off for these calls is given here.

target: TAR DNA-binding protein 43 (Homo sapiens) (UniProt Q13148); assay: qHTS of TDP-43 Inhibitors.; type: functional
Sequence (Q13148 whole entry): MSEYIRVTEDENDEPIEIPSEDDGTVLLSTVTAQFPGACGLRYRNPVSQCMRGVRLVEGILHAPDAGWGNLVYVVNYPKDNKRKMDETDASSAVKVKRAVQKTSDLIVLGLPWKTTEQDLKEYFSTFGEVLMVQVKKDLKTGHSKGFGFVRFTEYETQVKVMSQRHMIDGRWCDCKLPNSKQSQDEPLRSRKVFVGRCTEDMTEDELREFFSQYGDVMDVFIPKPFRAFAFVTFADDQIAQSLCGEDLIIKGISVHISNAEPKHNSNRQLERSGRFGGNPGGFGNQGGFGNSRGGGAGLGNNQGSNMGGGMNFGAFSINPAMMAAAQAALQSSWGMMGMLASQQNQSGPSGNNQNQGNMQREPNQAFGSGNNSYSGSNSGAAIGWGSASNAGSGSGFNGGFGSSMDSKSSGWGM

Row | SMILES | Potency
1 | COc1ccc(Cl)cc1NC(=O)C1CCCN(c2cc(C)nc3ncnn23)C1 (configuration not stated) | inactive
2 | O=C(N/N=C/c1ccc(O)c2ncccc12)c1cccc(Br)c1 | inactive
3 | Cc1ccc(-c2cc(C(=O)N3N=C(C(F)F)CC3(O)C(F)F)c3ccccc3n2)cc1C (configuration not stated) | inactive
4 | Cc1ccc(N(Cc2ccccc2)C(=O)c2cc(S(=O)(=O)N3CCOCC3)ccc2Cl)cc1 | inactive
5 | O=C(Nc1ccccc1)c1ccccc1NS(=O)(=O)c1ccc(Cl)s1 | inactive
6 | Clc1ccc(-c2nnc(COc3ncnc4ccccc34)o2)cc1 | inactive
7 | CCOc1cc(N2CCOCC2)c(OCC)cc1NC(=O)Cn1[nH]c(=O)c2ccccc2c1=O | 79.4 µM (active)
8 | O=C(Nc1cccc(F)c1)c1ccc2c(c1)OCCO2 | inactive
9 | COc1ccc2[nH]c3c(C)c4ccncc4c(C)c3c2c1 | inactive
10 | O=C(O)Cc1ccccc1Nc1c(Cl)cccc1Cl | 15.8 µM (active)
11 | COc1ccc(OCC(O)COc2ccc(C(=O)O)cc2)cc1 (configuration not stated) | 100 µM (active)
12 | CN(C(=O)COC(=O)c1cccnc1Nc1cccc(C(F)(F)F)c1)C1CCS(=O)(=O)C1 (configuration not stated) | inactive
